Experimental findings from PubChem BioAssay (NCATS) are described below.

A short description of assay [1]: Primary qHTS for small molecule stabilizers of the endoplasmic reticulum resident proteome: Secreted ER Calcium Modulated Protein (SERCaMP) assay (AID 1508630). Also: % is scaled to controls: 0 for no effect and ±100 for the full control effect. Summed up: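 The SH-SY5Y reporter protocol was run at 3 concentrations up to 38.3 uM (primary) or 11 concentrations (follow-up): 16 h compound, 100 nM thapsigargin for 4 h, then extracellular luciferase luminescence.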
In general terms: Quantitative high-throughput screening tests each substance at several concentrations.

Assay [2] in a line: A High-Content qHTS Against Drug Library for the Identification of Small Molecules that Inhibit DYT1 Early Onset Primary Dystonia-Associated Cell Pathology (AID 1645839; calls by dose curve). The method in brief:
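Cells were seeded and left for 24 h, then dosed with compound alongside tetracycline induction of mutant EGFP-TorsinA. They were incubated for 48 h, fixed in 4% paraformaldehyde, permeabilized and imaged for mislocalization (%pathology) and cell count.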

The target in assay [3] is Cytochrome P450 2D6 (Homo sapiens) (UniProt P10635). Briefly: Cytochrome P450 family 2 subfamily D member 6 (CYP2D6) small molecule antagonists: luciferase biochemical (cell-free) qHTS assay (AID 1645840; active = well fitted curve in the direction sought with a large enough effect in the repeat runs; an effect the other way counts as inactive or inconclusive; also: nearly all actives have a fitted effect of over 55% in size; also: potency is read from the fitted curve at half-maximal effect). The method in brief: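 P450-Glo CYP2D6 system: proluciferin substrate converted by enzyme to luciferin, read by luminescence proportional to activity. Enzyme-substrate mix with compound 10 min at room temperature, then NADPH regeneration 1 h before detection reagent.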
Cytochrome P450 2D6 (Homo sapiens), sequence (P10635 whole entry, looked up): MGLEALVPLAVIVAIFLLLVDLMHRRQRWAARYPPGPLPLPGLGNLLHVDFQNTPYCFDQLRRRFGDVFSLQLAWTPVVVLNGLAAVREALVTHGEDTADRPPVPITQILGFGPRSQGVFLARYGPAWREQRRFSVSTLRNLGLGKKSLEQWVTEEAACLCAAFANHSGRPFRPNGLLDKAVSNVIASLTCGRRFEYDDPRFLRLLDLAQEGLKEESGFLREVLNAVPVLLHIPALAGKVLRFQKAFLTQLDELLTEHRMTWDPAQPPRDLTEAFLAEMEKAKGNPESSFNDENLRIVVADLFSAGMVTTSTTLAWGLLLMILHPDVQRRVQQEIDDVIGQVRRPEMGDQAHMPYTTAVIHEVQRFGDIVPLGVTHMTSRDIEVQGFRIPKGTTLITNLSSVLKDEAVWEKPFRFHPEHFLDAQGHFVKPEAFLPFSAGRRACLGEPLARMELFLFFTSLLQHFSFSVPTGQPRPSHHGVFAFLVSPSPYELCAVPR

For assay [4], the target named is Cytochrome P450 2C9 (Homo sapiens) (UniProt P11712). Briefly: Cytochrome P450 family 2 subfamily C member 9 (CYP2C9) small molecule antagonists: luciferase biochemical (cell-free) qHTS assay (AID 1645842; active = well fitted curve in the direction sought with a large enough effect in the repeat runs; an effect the other way counts as inactive or inconclusive; also: nearly all actives have a fitted effect of over 55% in size; also: potency is read from the fitted curve at half-maximal effect). The method in brief:
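P450-Glo CYP2C9 system: proluciferin substrate with enzyme in mix containing 0.4% BSA, 10 min at room temperature, then NADPH regeneration solution added and incubated 1 h at 37C. Detection reagent stopped reaction; luminescence read after 20 min as RLU.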

Assay [5] can be described thus: Primary qHTS for inhibitors of nuclear receptor binding SET domain protein 2 (NSD2) in an isogenic RCH-ACV NSD2 p.E1099K mutant (9B) (AID 1645876). Also: nearly all actives have a fitted effect of over 70% in size.
Assay [6] can be described thus: Primary qHTS for inhibitors of nuclear receptor binding SET domain protein 2 (NSD2) in an RCH-ACV wild type WT cells (2C) (AID 1645877). Also: nearly all actives have a fitted effect of over 70% in size.
The target in assay [7] is Cytochrome P450 3A4 (Homo sapiens) (UniProt P08684). Briefly: Cytochrome P450 family 3 subfamily A member 4 (CYP3A4) small molecule antagonists: luciferase qHTS assay (AID 1645841; active = well fitted curve in the direction sought with a large enough effect in the repeat runs; an effect the other way counts as inactive or inconclusive; also: nearly all actives have a fitted effect of over 45% in size). Summed up: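 P450-Glo CYP3A4 enzyme with proluciferin substrate preincubated 10 min with compound at room temperature, then NADPH regeneration 1 h. Luciferin detection reagent added for 20 min; luminescence recorded. Ketoconazole positive control.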
Cytochrome P450 3A4 (Homo sapiens), sequence (P08684 whole entry, looked up): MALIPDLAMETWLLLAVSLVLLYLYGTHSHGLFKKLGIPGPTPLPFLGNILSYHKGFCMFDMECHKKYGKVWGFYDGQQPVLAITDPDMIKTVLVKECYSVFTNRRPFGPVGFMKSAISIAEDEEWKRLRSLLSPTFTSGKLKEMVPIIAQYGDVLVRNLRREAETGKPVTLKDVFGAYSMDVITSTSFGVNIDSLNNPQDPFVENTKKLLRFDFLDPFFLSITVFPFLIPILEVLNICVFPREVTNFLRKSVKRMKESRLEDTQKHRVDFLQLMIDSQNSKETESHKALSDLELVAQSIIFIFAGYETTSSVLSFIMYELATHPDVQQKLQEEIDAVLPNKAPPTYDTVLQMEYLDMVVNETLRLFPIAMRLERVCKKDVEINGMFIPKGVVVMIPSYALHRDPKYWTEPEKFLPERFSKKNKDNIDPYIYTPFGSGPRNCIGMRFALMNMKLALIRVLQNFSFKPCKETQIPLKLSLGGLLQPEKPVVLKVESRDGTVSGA

Assay [8] is described as follows: NCATS anti-infectives library activity on HEK293 viability as a counter-qHTS vs the C. elegans viability qHTS (AID 1745854).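 Also: HEK293 cells exposed to compounds for 24 hr before the viability read; % is scaled to controls: 0 for no effect and ±100 for the full control effect.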 Summed up:
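Compound titrations (final up to 41.7 uM) were incubated with HEK293 cells for 24 hr at 37C under 5% CO2. Viable cells were quantified with CellTiter-Glo after 10 min at ambient temperature.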

A short description of assay [9]: NCATS anti-infectives library activity on the primary C. elegans qHTS viability assay (AID 1745855; calls by dose curve). The note with it: C. elegans worm area imaging, day 7; at 41.8 µM (top of the series). Summed up:
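Titration-based screen in worms: eggs hatched overnight in M9, L1 larvae fed TOP10 capsules in S medium with compound, incubated 21 °C for 7 days; fluorescent objects gated by size and intensity at days 0, 3 and 7.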

For assay [10], the target named is N-terminal Xaa-Pro-Lys N-methyltransferase 1 (Homo sapiens) (UniProt Q9BV86). Briefly: Confirmatory qHTS for Inhibitors of N-terminal methyltransferase 1 (NTMT1): MTaseGlo Assay (AID 1645874).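 Also: luminescence from SAH made as NTMT1 methylates SPKRIA peptide using SAM; 0% = DMSO control and -100% = no-enzyme control; nearly all actives have a fitted effect of over 65% in size.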 Summed up: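 Enzyme mix (125 nM NTMT1, 100 uM SAM) + compound, 15 min RT; + 1 uM SPKRIA, 30 min RT, dark; MTase-Glo reagent 30 min, detection solution 30 min; luminescence. % inhibition vs no-enzyme/DMSO controls, 4-parameter Hill fit.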
N-terminal Xaa-Pro-Lys N-methyltransferase 1 (Homo sapiens), sequence (Q9BV86 whole entry, looked up): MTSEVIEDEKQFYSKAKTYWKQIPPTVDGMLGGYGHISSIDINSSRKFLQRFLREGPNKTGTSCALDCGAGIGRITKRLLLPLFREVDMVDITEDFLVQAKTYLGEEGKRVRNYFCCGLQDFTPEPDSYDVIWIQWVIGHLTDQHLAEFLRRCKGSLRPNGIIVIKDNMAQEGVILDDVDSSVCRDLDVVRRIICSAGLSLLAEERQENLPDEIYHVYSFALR

“And” between values parts separate entries of the source, which are not always exact repeats. Equal values may be shown once. Inconclusive results are not listed. Values without a mark were called inactive. The source made the active and inactive calls. Unless noted, calls follow the shape of the dose curve; as a rule, active = well fitted curve in the direction sought with a large enough effect; inconclusive = small, poorly fitted or top-dose-only effect, or another doubt; inactive = no such curve, though single readings can be large; an effect the other way counts as inactive or inconclusive.

Cytochrome P450 2C9 (Homo sapiens), sequence (P11712 whole entry, looked up): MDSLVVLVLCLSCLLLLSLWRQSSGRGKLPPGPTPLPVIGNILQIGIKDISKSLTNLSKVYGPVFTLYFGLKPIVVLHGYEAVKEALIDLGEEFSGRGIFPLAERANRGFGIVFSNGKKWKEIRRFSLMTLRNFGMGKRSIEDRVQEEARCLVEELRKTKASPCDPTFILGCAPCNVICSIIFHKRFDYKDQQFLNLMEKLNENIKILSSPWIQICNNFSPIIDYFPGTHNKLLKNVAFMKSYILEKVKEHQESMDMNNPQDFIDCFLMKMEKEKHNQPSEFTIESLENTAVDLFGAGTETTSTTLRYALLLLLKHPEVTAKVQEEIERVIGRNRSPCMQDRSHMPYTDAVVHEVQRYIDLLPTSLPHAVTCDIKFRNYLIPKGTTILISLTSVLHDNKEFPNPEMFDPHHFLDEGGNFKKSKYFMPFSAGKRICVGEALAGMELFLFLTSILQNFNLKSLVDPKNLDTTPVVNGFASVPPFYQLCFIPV

For `Cc1ccc(S(=O)(=O)NC(=O)NC2CCCCCCC2)cc1`, the result in [1] was inactive. Further, the Potency entry in assay [2], in assay [3], in assay [5] and in assay [6] was “inactive” each time. Also, in assay [4], the Potency was 17.4 µM (active).

Regarding `Cc1onc(-c2ccccc2)c1-c1ccc(S(N)(=O)=O)cc1`, in assay [1], the outcome was inactive. Moreover, the Potency entry in assay [2] is “inactive”.

For the molecule `COc1cc(O)cc(O)c1`, the outcome in assay [1] was inactive. The Potency result in assay [2], in [3], in [4], in assay [5] and in assay [6] was “inactive” throughout.

`CCN1CC(CCN2CCOCC2)C(c2ccccc2)(c2ccccc2)C1=O` (configuration not stated): the result in assay [1] was inactive. Besides, the Potency result in assay [2] and in assay [4] was “inactive” in each case. Further, the Potency in assay [3] was 436 nM (active).

Consider `CCCCCCCCCCCCCCCCN`, for which the outcome in [1] and in assay [7] was inactive. Besides, the Potency entry in assay [2], in assay [3] and in assay [4] was “inactive” throughout.

As to `NS(=O)(=O)c1cc(-c2nn[nH]n2)c(NCc2cccs2)cc1Cl`, in assay [1], the result was inactive. Besides, the Potency entry in assay [2], in assay [3], in [5] and in [6] was “inactive” throughout. In addition, the Potency in assay [4] is 10.7 µM (active) and 19.5 µM (active).

Regarding `CCCOC(=O)c1ccc(N)cc1`, the result in [1] was inactive. The Potency entry in [2] and in [3] was “inactive” throughout.

As for `O=C1c2ccccc2C(=O)C1c1ccc(Br)cc1`, in assay [1], the result was inactive. Moreover, the Potency entry in [2], in assay [3], in [5] and in [6] was “inactive” throughout. Besides, in assay [4], the Potency was 2.19 µM (active).

For `NC(N)=NS(=O)(=O)c1ccc(N)cc1`, the outcome in [1] and in [7] was inactive. Moreover, the Potency entry in assay [2], in [3], in assay [4], in assay [5] and in assay [6] was “inactive” each time.

On to `O=c1[nH]c2cc(C(F)(F)F)c(N3CCOCC3)cc2n(CP(=O)(O)O)c1=O`, for which the outcome in [1] was inactive. For the same molecule, the Potency entry in assay [2], in assay [3] and in assay [4] was “inactive” throughout.

On to `CC(C)(C)NCC(O)COc1cccc2c1CCC(=O)N2` (configuration not stated), for which the result in assay [1] was inactive. Besides, the Potency entry in assay [2], in assay [3], in assay [4], in assay [5] and in [6] was “inactive” throughout.

`C[C@@H](N)C(=O)O`: the result in [1] and in assay [7] was inactive. The Potency entry in assay [2], in assay [3], in assay [4], in assay [5] and in assay [6] was “inactive” in each case.

In the case of `NCc1ccc(S(N)(=O)=O)cc1`, the outcome in [1], in assay [7], in [8] and in [9] was inactive. In addition, the Potency result in assay [2] and in assay [3] was “inactive” in each case.

For the molecule `CC(=O)N[C@@H](Cc1ccc(O)cc1)C(=O)O`, in assay [1], the result was inactive. Further, the Potency entry in assay [2], in assay [3], in assay [4], in [5] and in [6] was “inactive” throughout.

`Cn1c(=O)c2c(ncn2CCO)n(C)c1=O`: the outcome in assay [1] was inactive. Moreover, the Potency entry in assay [2], in [3], in assay [4] and in [5] was “inactive” in each case.

Consider `O=C(O)Cc1ccc(CCNS(=O)(=O)c2ccc(Cl)cc2)cc1`, for which, in assay [1], the outcome was inactive. Besides, the Potency entry in assay [2] and in [3] was “inactive” throughout.

Regarding `Nc1ncnc2c1ncn2[C@@H]1O[C@H](COP(=O)(O)O)[C@@H](O)[C@H]1O`, the outcome in [1] was inactive. For the same molecule, the Potency entry in assay [2], in assay [3], in [4], in [5] and in assay [6] was “inactive” each time.

For `CC(=O)NS(=O)(=O)c1ccc(N)cc1`, the outcome in [1] and in assay [7] was inactive. For the same molecule, the Potency result in assay [2], in [3], in [5] and in assay [6] was “inactive” each time.

As for `O=C(NCC(O)CO)c1c(I)c(C(=O)NCC(O)CO)c(I)c(N(CCO)C(=O)CO)c1I` (configuration not stated), the result in assay [1] was inactive. Besides, the Potency entry in assay [2], in assay [3], in assay [4] and in assay [5] was “inactive” throughout.

Consider `CC1(c2ccccc2)OC(C(=O)O)=CC1=O` (configuration not stated), for which the outcome in assay [1] and in assay [7] was inactive. The Potency result in [2], in assay [3] and in assay [4] was “inactive” each time.

Consider `CC1CCc2cc(F)cc3c(=O)c(C(=O)O)cn1c23` (configuration not stated), for which the result in assay [1] was inactive. Also, the % pathology change, negative = correction in assay [2] was -13.4% [at 9.22 µM]. The Potency result in assay [3], in assay [4], in assay [5] and in assay [6] was “inactive” in each case.

On to `Cc1cccc(C(=O)O)c1O`, for which, in assay [1], the outcome was inactive. The Potency entry in [2], in [3], in [4], in assay [5] and in [6] was “inactive” in each case.

Take `CNc1c2c(nn1C)CCCC2`: in assay [1], the result was inactive. Besides, the Potency entry in assay [2], in assay [3] and in assay [4] was “inactive” in each case.

Turning to `OC[C@@H](O)[C@@H](O)[C@H](O)[C@H](O)CO`, in assay [1], the outcome was inactive. Moreover, the Potency entry in assay [2], in assay [3] and in [4] was “inactive” each time.

As to `Cn1c([N+](=O)[O-])cnc1COC(N)=O`, in [1], the outcome was inactive. Further, the Potency entry in assay [2], in assay [3], in [4], in assay [5] and in [6] was “inactive” in each case.

Take `C[C@@H](c1ncncc1F)C(O)(Cn1cncn1)c1ccc(F)cc1F` (some centres not stated): the outcome in [1] was inactive. The Potency entry in [2] and in assay [3] was “inactive” each time.

`C[N+](C)(C)CC[N+]1(C)Cc2c(Cl)c(Cl)c(Cl)c(Cl)c2C1`: in assay [1], the result was inactive. Besides, the Potency entry in assay [2], in assay [4], in assay [5] and in assay [6] was “inactive” each time. For the same molecule, the Potency in assay [3] was 1950 nM (active).

Regarding `CCS(=O)(=O)CCn1c([N+](=O)[O-])cnc1C`, the outcome in assay [1] was inactive. Besides, the Potency entry in assay [2] was “inactive”.

As for `CC[C@H](C)[C@H](N)C(=O)O`, in assay [1], the result was inactive. The Potency result in [2], in assay [3], in assay [4], in assay [5] and in [6] was “inactive” throughout.

Consider `O=C(CN1CCNCC1)NC1CCCCC1`, for which the outcome in assay [1] and in [7] was inactive. The Potency entry in assay [2], in assay [3], in assay [4], in [5] and in assay [6] was “inactive” each time.

For the molecule `O=c1[nH]cnc2nc[nH]c12`, the result in assay [1] was inactive. Moreover, the Potency entry in assay [2], in [3], in assay [4], in assay [10], in assay [5] and in [6] was “inactive” throughout.

Regarding `CC(=O)N(CC(O)CN(C(C)=O)c1c(I)c(C(=O)NCC(O)CO)c(I)c(C(=O)NCC(O)CO)c1I)c1c(I)c(C(=O)NCC(O)CO)c(I)c(C(=O)NCC(O)CO)c1I` (configuration not stated), the result in assay [1] and in assay [7] was inactive. For the same molecule, the Potency result in assay [2], in [3], in assay [4], in [5] and in [6] was “inactive” throughout.

For the molecule `O=C(O)CNC(=O)c1ccccc1I`, the result in [1] was inactive. Also, the Potency entry in assay [2], in assay [3] and in assay [4] was “inactive” throughout.

In the case of `CCN(CC)S(=O)(=O)c1ccc(C(=O)O)cc1`, the result in assay [1] and in [7] was inactive. Besides, the Potency entry in [2], in [3], in assay [5] and in assay [6] was “inactive” in each case.

For the molecule `O=C(O)c1ccc[n+]([O-])c1`, the result in assay [1] was inactive. Besides, the Potency entry in assay [2], in assay [3] and in [4] was “inactive” each time.
